# Assay results from PubChem BioAssay (Tox21).
# Records with an inconclusive call do not appear. Activity calls are given as the source filed them. Calls come from the whole dose curve.
# Target: Beta-2 adrenergic receptor (Homo sapiens) (UniProt P07550)
# Assay: Adrenergic beta2 receptor (ADRB2) small molecule antagonists, cell-based qHTS assay (AID 1963592); note: nearly all actives have a fitted effect of over 50% in size
# Conditions: CHO-ADRB2 cells, isoproterenol-stimulated cAMP HTRF ratio, 0.5 h; series mostly up to 92.4 µM; activity change, negative = inhibition: at the top concentration
# Excerpt: U.S. Tox21 Program National Center for Advancing Translational Sciences [NCATS] Division of Preclinical Innovation [DPI] U.S. Environmental Protection Agency [EPA] National Institutes of Environmental Health Sciences [NIEHS] National Toxicology Program [NTP] U.S. Food and Drug Administration [FDA] Tox21 Assay Overview: Beta adrenergic receptors (Beta-ARs) belong to the G-protein coupled receptor (GPCR) superfamily, includes three subtypes - beta1, beta2, and beta3. Beta1-AR is the predominant receptor subtype expressed in the heart, and beta2-AR is expressed in the kidney, lung, blood vessel and in the heart, and beta3 is found in the adipocytes. Beta1 and 2 ARs couple to Gs protein and elevate cyclic adenosine mono phosphate (cAMP), which activates protein kinase A and leads to the downstream signaling responsible for the physiological actions. Beta-AR agonists or antagonists are the most prescribed therapeutic agents for heart failure and asthma, and these were one of the first target receptors for the rational drug design. Tox21 10K compound library was screened using the cAMP-Gs dynamic assay (Cisbio Bioassays, Shelton, CT) to identify agonists/antagonists of the Gs-coupled human adrenergic, beta2 receptor (ADRB2) in the CHO-ADRB2 cell line (Codex BioSolutions, Inc. Gaithersburg, MD), which stably over-expresses ADRB2. The principle of cAMP-Gs dynamic assay is based on HTRF technology, which facilitates the fluorescence resonance energy transfer (FRET) between donor Europium cryptate and acceptor d2-labeled cAMP. The cAMP generated within cells competes with the red acceptor, d2-labled cAMP, for binding to the monoclonal anti-cAMP-cryptate (Europium donor). An increase in intracellular cAMP leads to the disruption of FRET signal, and the signal is inversely proportional to the cAMP concentration. Propranolol HCl (Sigma-Aldrich, St. Louis, MO) was used as a positive control in the screening.
# Tox21 Assay Protocol Summary: CHO-ADRB2 cells were dispensed at 1,000/well in 4uL assay medium into white/solid 1536-well plates (Greiner Bio-One North America Inc., Monroe, NC) using a Multidrop Combi dispenser (ThermoFisher Scientific, Waltham, MA). The assay plates were incubated at 37C and 5% CO2 for an overnight (18-20hr). Then positive control and test compounds dissolved in DMSO were transferred to the assay plates at 23nL using a Pintool station (Wako, San Diego, CA). Following the compound and positive control transfer, 1uL agonist-stimulation mix containing 1nM Isoproterenol HCl, 100uM IBMX and 25uM Ro-20-1724 was added to each well of the assay plates using BioRAPTR Flying Reagent Dispenser (FRD, Beckman Coulter, Brea, CA). The assay plates were incubated at room temperature for 0.5hr. Then 2.5ul each d2-labled cAMP and anti-cAMP-cryptate solutions were added separately to each well of the assay plates using an FRD and the assay plates were incubated at room temperature for 1hr. The fluorescence signal was measured at two different wavelengths (665nm and 615nm) using an Envision plate reader (Perkin Elmer, Shelton, CT). Data were expressed as the ratio of 665 nm/615 nm.
# % is set by controls: 0 for no effect and ±100 for the full control effect.
# Beta-2 adrenergic receptor (Homo sapiens), sequence (P07550 whole entry, looked up): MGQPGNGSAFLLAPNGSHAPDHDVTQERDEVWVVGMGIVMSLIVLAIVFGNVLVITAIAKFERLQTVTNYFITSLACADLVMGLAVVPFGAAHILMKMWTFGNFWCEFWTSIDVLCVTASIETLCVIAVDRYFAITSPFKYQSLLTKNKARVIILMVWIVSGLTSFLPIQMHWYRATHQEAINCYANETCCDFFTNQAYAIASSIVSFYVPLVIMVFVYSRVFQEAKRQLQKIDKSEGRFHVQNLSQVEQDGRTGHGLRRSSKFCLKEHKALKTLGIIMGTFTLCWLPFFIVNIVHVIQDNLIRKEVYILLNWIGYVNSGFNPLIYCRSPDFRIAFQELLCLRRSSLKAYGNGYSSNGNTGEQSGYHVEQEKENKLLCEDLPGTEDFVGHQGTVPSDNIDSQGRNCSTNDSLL
Structure (SMILES),"activity change, negative = inhibition",Potency
O=C(NC(=O)c1c(F)cccc1F)Nc1ccc(Oc2ccc(C(F)(F)F)cc2Cl)cc1F,-0.56% (inactive),–
O=C(O)CC(Cl)C(=O)O (stereo not given),-9.32% (inactive),–
CCC1(c2ccccc2)C(=O)NC(=O)NC1=O,0.588% (inactive),–
C=C(Cl)Cl,-5.94% (inactive),–
CCN(CCO)CCn1c(Cc2ccccc2)nc2c1c(=O)n(C)c(=O)n2C,-10.1% [at 42.5 µM] (inactive),–
CCOC(=O)Cc1ccccc1,0.772% (inactive),–
CCCCC/C=C\C/C=C\C/C=C\C/C=C\CCCC(=O)NCC(=O)O,-1.33% [at 42.5 µM] (inactive),–
CNC(=O)Oc1cc(C)cc(C(C)C)c1,0.289% (inactive),–
C[C@]12CC[C@@H]3c4ccc(OC(=O)N(CCCl)CCCl)cc4CC[C@H]3[C@@H]1CC[C@@H]2O,1.73% [at 42.5 µM] (inactive),–
C1=CCC=C1,0.553% (inactive),–
Cc1cccc(Cc2cnc[nH]2)c1C,-0.689% [at 42.5 µM] (inactive),–
CC1(C)COP(Oc2ccccc2)OC1,0.177% (inactive),–
CC(=O)C(Cl)C(=O)N(C)C (stereo not given),8.51% (inactive),–
CO/C=C(/C(=O)OC)c1ccccc1COc1cccc(C(F)(F)F)n1,6.57% (inactive),–
CCCCNC(=O)OCC#CI,–,inactive
COP(=O)(OC)O/C(=C\Cl)c1cc(Cl)c(Cl)cc1Cl,-6.91% (inactive),–
N#CCCSCCC#N,3.82% (inactive),–
C[C@]12CC[C@H]3[C@@H](CCC4=CC(=O)CC[C@@]43C)[C@@H]1CC[C@@H]2C(=O)O,6.77% [at 42.5 µM] (inactive),–
CCCCOC(=O)c1ccccc1N,-15.1% (inactive),–
O=NN(CCO)CCO,-6.74% (inactive),–

Structure (SMILES),"activity change, negative = inhibition",Potency
NP(N)(=O)NC(=O)c1ccc(F)cc1,7.04% [at 42.5 µM] (inactive),–
Oc1c(I)cc(I)cc1I,3.7% (inactive),–
OP(O)c1ccccc1,0.0962% (inactive),–
NNCc1ccccc1,-7.45% (inactive),–
CCCC[N+]1(C)[C@@H]2CC(OC(=O)[C@H](CO)c3ccccc3)C[C@H]1[C@@H]1O[C@@H]12 (stereo not given in full),-0.954% [at 42.5 µM] (inactive),–
O=C1c2ccccc2C(=O)C1C(=O)C(c1ccccc1)c1ccc(Cl)cc1 (stereo not given),13% (inactive),–
CCOC(=O)NC(O)C(Cl)(Cl)Cl (stereo not given),0.476% [at 42.5 µM] (inactive),–
CC(=O)Nc1cc([As](=O)(O)O)ccc1O,11.3% [at 42.5 µM] (inactive),–
CCCSP(=S)(OCC)Oc1ccc(SC)cc1 (stereo not given),-0.0184% (inactive),–
c1cncc([C@@H]2CCCCN2)c1,-3.19% (inactive),–
CS(=O)(=O)c1ccc(C(=O)C2C(=O)CCCC2=O)c(Cl)c1COCC(F)(F)F,1.38% (inactive),–
CCOP(=S)(OCC)SCSCC,7.33% (inactive),–
Oc1c(Cl)c(Cl)cc(Cl)c1Cl,-18.1% (inactive),–
CC1=C2C[C@H]3[C@@H](CC=C4C[C@@H](O)CC[C@@]43C)[C@@H]2CC[C@]12O[C@@H]1C[C@H](C)CN[C@H]1[C@H]2C,1.41% [at 42.5 µM] (inactive),–
N[C@@H](Cc1ccc(Oc2cc(I)c(O)c(I)c2)c(I)c1)C(=O)O,6.78% [at 42.5 µM] (inactive),–
CC(C)COP(=O)(OCC(C)C)OCC(C)C,0.0605% (inactive),–
COCC(C)N(C(=O)CCl)c1c(C)csc1C (stereo not given),-2.17% (inactive),–
Fc1ccc(C2(Cn3cncn3)OC2c2ccccc2Cl)cc1 (stereo not given),-19.6% (inactive),–
Cc1cc(=O)[nH]o1,-12% (inactive),–
CN1C[C@@H](NS(=O)(=O)N(C)C)C[C@@H]2c3cccc4c3c(cn4C)C[C@H]21,-20.7% [at 42.5 µM] (inactive),–
